Compound activity as filed in PubChem BioAssay.
In the library only some 2.9% were active in any assay of this set; here they are far more common.
KDM5B inhibitor – Primary screen for KDM5B Histone Demethylases FDH-coupled qHTS. Lysine-specific demethylase 5B (Homo sapiens), Q9UGL1. KDM5B demethylase, FDH-coupled NADH fluorescence (FDH is formaldehyde dehydrogenase). Potency, µM (doses to about 57.7 µM), hits mostly inhibitors. 2.6% of 220,000 active. AID 1347165, 2019; also: potency is read from the fitted curve at half-maximal effect; 0% is about no effect; nearly all actives have a fitted effect of over 70% in size
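KDM5BΔAP (200 nM final) in 50 mM HEPES pH 7.5, 0.01% Tween-20 was preincubated 10 min at RT with compound over a concentration range. Substrate mix (H3K4me3 12.5 µM, α-KG 25 µM, Fe²⁺, ascorbate, NAD⁺, FDH) was added, and NADH fluorescence change over 30 min gave dose-response curves.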
SNCA viab count – GF-AFC viability counterscreen for inhibitors of alpha-synuclein gene (SNCA) expression. HEK-293-SNCA-luc viability, GF-AFC fluorescence, 24 h. Potency, µM (highest dose often 57.1 µM), without a hit: top-dose activity change, negative = cytotoxicity, usual class: cytotoxic. 0.12% of 150,000 active. AID 1671193, 2021;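 also: potency is read from the fitted curve at half-maximal effect; 0% = DMSO-treated cells and -100% = medium-only wells without cells; nearly all actives have a fitted effect of over 30% in size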
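HEK-293-SNCA-luc cells (1500/well) plated 24 h, then exposed 24 h to a dilution series; GF-AFC added 30 min at 37C, fluorescence 405/540 nm; normalised to medium-only and DMSO wells, Hill fit.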
IP6K1 inh – Primary qHTS assay for small molecule inhibitors of Inositol hexaphosphate kinase 1 (IP6K1) | Inositol hexakisphosphate kinase 1 (Homo sapiens), Q92551 | IP6K1 kinase, ADP-Glo luminescence, 2 h; stronger effect = lower value | activity change, % (series mostly up to about 58 µM) | 0.81% of 140,000 active; in the data active = activity change below about -25%; also: % is scaled to controls: 0 for no effect and ±100 for the full control effect
Target sequence (Q92551 whole entry, looked up): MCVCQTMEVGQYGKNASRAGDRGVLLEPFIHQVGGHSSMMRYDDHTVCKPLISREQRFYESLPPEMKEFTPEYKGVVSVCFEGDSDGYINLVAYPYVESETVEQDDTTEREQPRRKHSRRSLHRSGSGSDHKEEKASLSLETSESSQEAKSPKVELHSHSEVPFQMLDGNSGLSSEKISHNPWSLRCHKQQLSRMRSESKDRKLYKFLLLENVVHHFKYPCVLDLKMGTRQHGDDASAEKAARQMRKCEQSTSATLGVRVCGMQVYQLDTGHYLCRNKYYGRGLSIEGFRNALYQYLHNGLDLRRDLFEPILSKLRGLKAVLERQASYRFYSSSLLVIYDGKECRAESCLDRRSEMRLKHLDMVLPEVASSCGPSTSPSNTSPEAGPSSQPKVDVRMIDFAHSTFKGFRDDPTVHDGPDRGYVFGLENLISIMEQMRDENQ
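ADP-Glo luminescence measures ADP made by human IP6K1 during a 2 h RT reaction with ATP/IP6 (mix at 1.3 mM/130 uM); top library doses 57.5 and 19.1 uM final.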
SNCA expr inhib – Primary qHTS assay for inhibitors of alpha-synuclein gene (SNCA) expression. HEK-293 SNCA-luciferase knock-in, luminescence, 24 h. Potency, µM (series often up to 57.2 µM), without a hit: at the highest dose activity change, negative = inhibition, most hits filed as inhibitors. 0.17% of 140,000 active. AID 1671194, 2021;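 also: potency is read from the fitted curve at half-maximal effect; plate controls were DMSO cells for no effect and cell-free wells for full effect; nearly all actives have a fitted effect of over 45% in size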
IP6K1 conf – Confirmatory qHTS assay for small molecule inhibitors of Inositol hexaphosphate kinase 1 (IP6K1); AID 1645852, 2021; 13% of 1,200 active; shares compounds with IP6K1 inh; Potency, µM (series often up to 49 µM), for inactives: at the highest dose activity change, negative = inhibition, actives largely listed as inhibitors; recombinant IP6K1 kinase, ADP-Glo luminescence, 2 h; also: potency is read from the fitted curve at half-maximal effect; % is scaled to controls: 0 for no effect and ±100 for the full control effect; nearly all actives have a fitted effect of over 65% in size
* hit, by the source's call; [ ] = dose if it differs, or a comment. Unless noted, calls follow the shape of the dose curve; as a rule, active = well fitted curve in the direction sought with a large enough effect; inconclusive = small, poorly fitted or top-dose-only effect, or another doubt; inactive = no such curve, though single readings can be large; an effect the other way counts as inactive or inconclusive.

`CN(CCOc1ccc(F)cc1)c1nc(-c2cccnc2)nc2ccccc12` gave KDM5B inhibitor inactive.
For c1cc(N[C@@H]2CCNC2)nc(-c2cnc3ccc(-c4cn[nH]c4)cn23)c1 the results were SNCA viab count -40%, IP6K1 inh -39*, SNCA expr inhib inconclusive and IP6K1 conf inconclusive.
CCCCCn1c(CCCNC(=O)c2ccc(Cl)cc2)nc2ccccc21 was read as KDM5B inhibitor inactive, SNCA viab count -6%, IP6K1 inh -39*, SNCA expr inhib -17% and IP6K1 conf -8%.
`CC(C)(CC(=O)O)CC(=O)N[C@H]1C[C@H]2C(=O)Nc3ccc(-c4cccs4)cc3C(=O)N2C1` gave KDM5B inhibitor inconclusive, SNCA viab count 7%, IP6K1 inh -9 and SNCA expr inhib 3%.
`COc1ccccc1-c1cccc(CN2CCCC(C(=O)N3CCCC(C)C3)C2)c1` (centres undefined) gave SNCA viab count -7%, IP6K1 inh -7 and SNCA expr inhib inconclusive.
COc1cccc(NC(=O)c2nnn(Cc3ccc(OC)c(Br)c3)c2N)c1 was read as KDM5B inhibitor inactive, SNCA viab count 3%, IP6K1 inh -27*, SNCA expr inhib 43% and IP6K1 conf inconclusive.
O=C(Nc1ccc(Cl)cc1)c1ccc(Cn2ccn3nc4c(c3c2=O)CCCC4)cc1 was read as KDM5B inhibitor inactive, SNCA viab count -14%, IP6K1 inh 18 and SNCA expr inhib 38%.
COc1ccc2c(c1)CCN=C2C[C@H]1CN(S(C)(=O)=O)CC[C@H]1CC(=O)O was read as KDM5B inhibitor inconclusive, SNCA viab count -1%[87.6 µM], IP6K1 inh 4 and SNCA expr inhib -12%[87.6 µM].
Screening CC1=C(C(=O)Nc2ccc(C)cc2C)C(c2cccs2)n2nc(SCc3ccccc3Cl)nc2N1 (centres undefined) returned KDM5B inhibitor inactive, SNCA viab count 3%, IP6K1 inh -26*, SNCA expr inhib 18% and IP6K1 conf 23%.
CCOP(=O)(OCC)c1nc(Cc2ccc(OC)cc2)oc1NCc1ccco1 was read as KDM5B inhibitor inactive.
Screening CCCCCCCCn1cc(CN(CC)CC)c2cc(-c3cnc(N)nc3)ccc21 returned SNCA viab count inconclusive, IP6K1 inh -35* and IP6K1 conf inconclusive.
Screening CCc1ncc(CN2CCCC23CCN(c2ccc(C(F)(F)F)cn2)CC3)cn1 returned KDM5B inhibitor inconclusive, SNCA viab count -18%, IP6K1 inh -16 and SNCA expr inhib 9%.
Screening C[S+](=O)([O-])c1cccc(NC(=O)Cc2c[nH]c3ncc(-c4ccccc4)cc23)c1 returned KDM5B inhibitor 32µM*, SNCA viab count -23%[87.6 µM], IP6K1 inh -26*, SNCA expr inhib -14%[87.6 µM] and IP6K1 conf inconclusive.
`O=c1cc(C2=CCOCC2)oc2c(-c3cccc4[nH]ccc34)nccc12` gave KDM5B inhibitor inconclusive, SNCA viab count inconclusive, IP6K1 inh -25*, SNCA expr inhib -29%[87.6 µM] and IP6K1 conf inconclusive.
`CN(Cc1ccccc1)C(=O)C1(C)COCc2cnc(Nc3ccccc3)nc21` (centres undefined) gave KDM5B inhibitor inactive, SNCA viab count -26%[87.6 µM], IP6K1 inh -3 and SNCA expr inhib -18%[87.6 µM].
For O=Cc1cccc(-c2ccccc2F)c1 the results were KDM5B inhibitor inactive, SNCA viab count 8%[87.6 µM], IP6K1 inh -29*, SNCA expr inhib 22%[87.6 µM] and IP6K1 conf inconclusive.
`O=Nc1c(-c2c(O)[nH]c3ccccc23)[nH]c2ccccc12` gave SNCA viab count inconclusive, SNCA expr inhib 89% and IP6K1 conf 1%.
CCOc1cc(Br)c(C2C(C(=O)OC)=C(C)NC3=C2C(=O)c2ccccc23)cc1OCC (centres undefined) was read as KDM5B inhibitor inconclusive, SNCA viab count -7%, IP6K1 inh -32*, SNCA expr inhib -24% and IP6K1 conf -12%.
For COc1ccc(CCNC(=O)c2ccc3nnc(-c4cc(C(F)(F)F)cc(C(F)(F)F)c4)n3c2)cc1 the results were SNCA viab count -22%, IP6K1 inh -9 and SNCA expr inhib inconclusive.
`Cc1ccc(-c2ccccc2CN)c(C)c1` gave KDM5B inhibitor inactive, SNCA viab count 1%[87.6 µM], IP6K1 inh -4 and SNCA expr inhib 11%[87.6 µM].
`CCCCc1nn(CC(=O)NCC2Cc3ccccc3CN2C)c(=O)n1CC` (centres undefined) gave KDM5B inhibitor inconclusive, SNCA viab count -5%, IP6K1 inh -30*, SNCA expr inhib -8% and IP6K1 conf -7%.
For Clc1ccc2c(c1)-n1cc(-c3ccccc3)nc1CO2 the results were KDM5B inhibitor inactive, SNCA viab count inconclusive, IP6K1 inh -28*, SNCA expr inhib 85% and IP6K1 conf inconclusive.
For COc1ccc(CNC(=O)Cn2cccc2-c2nc(-c3ccc4c(c3)OCO4)no2)cc1OC the results were KDM5B inhibitor inactive, SNCA viab count 1%, IP6K1 inh 17 and SNCA expr inhib 0%.
Screening Cc1cc(C)c(-c2cc(-c3ccccc3)c3ccccc3n2)cc1C returned KDM5B inhibitor inactive.
`CCCc1cc(C(=O)Nc2ccccc2C#N)cs1` gave KDM5B inhibitor inactive.
Screening CC(C)c1nnc(NC(=O)c2cc(=O)[nH]c3ccccc23)s1 returned KDM5B inhibitor inactive.
For CN(C)CC(=O)Nc1ccc(OC2CCN(C)CC2)nc1 the results were KDM5B inhibitor inactive, SNCA viab count -18%, IP6K1 inh 4 and SNCA expr inhib -24%.
COCCn1cc(C(=O)NCCc2c(C)cc(C)cc2C)ccc1=O was read as KDM5B inhibitor inactive.
Screening CCc1noc(-c2ccn3c(CNC(=O)COc4cccc(C)c4)nnc3c2)n1 returned KDM5B inhibitor inconclusive, SNCA viab count 13%, IP6K1 inh 9 and SNCA expr inhib -11%.
For O=C(Nc1ccc(N2CCOCC2)c(C(=O)O)c1)c1ccc(Br)cc1 the results were KDM5B inhibitor inconclusive, SNCA viab count 7%, IP6K1 inh -33*, SNCA expr inhib 34% and IP6K1 conf inconclusive.
Screening Cc1ccc(C(=O)NC2CCCN(c3ccc4nnc(C)n4n3)C2)cc1 (centres undefined) returned IP6K1 inh -6.
`O=C(O)c1cccc(NC(=O)c2cccc(S(=O)(=O)Nc3cccc(C(=O)O)c3)c2)c1` gave KDM5B inhibitor inconclusive, SNCA viab count 3%, IP6K1 inh -28*, SNCA expr inhib 23% and IP6K1 conf inconclusive.
COc1ccc(CN2CCOc3nc(-c4ccc(F)cc4F)ncc3C2=O)cc1 was read as KDM5B inhibitor inactive, SNCA viab count -7%[87.6 µM], IP6K1 inh 5 and SNCA expr inhib 39%[87.6 µM].
Screening CC1(C)CC(Nc2nccc(C(F)(F)F)n2)CC(C)(C)N1 returned KDM5B inhibitor inactive.
